Screening results as filed in PubChem.
Only some compounds are listed: those with a hit (about 7.6% of all), similar ones and a draw of the others.
Giardia killer – Giardia lamblia killing | Giardia lamblia trophozoite viability | 340,000 compounds, 0.15% hits | activity change, % at 7.66 µM, hits read low; in the data active = activity change below about -80%; inconclusive = between about -30% and that limit;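 also: parasites exposed to compound for two days anaerobically before the ATP read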
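Giardia trophozoites, 100 cells per well, were exposed to compounds for 48 hrs at 37 deg C under anaerobic conditions; viability was then read as ATP content by bioluminescence after 15-30 min at room temperature.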
p53 reactivation – restores transcriptional activity of mutant p53; Potency, µM (titrated, usually from 92.2 µM), hits mostly activators; H1299 p53-A138V BP100-luciferase reporter, luminescence, 24 h; 320,000 compounds, 0.063% hits; also: nearly all actives have a fitted effect of over 45% in size
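H1299 (p53-null), stable ts p53-A138V + BP100-Luc; 1000 cells/well, Opti-MEM/10% FBS; cpd 4 pt, 1:5; 24 h, 37 deg C, 5% CO2; detection reagent 10 min RT; luminescence.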
Gal4-VP16 FLuc – counter-screen for ROR gamma inhibitors: Gal4-VP16 reporter | Drosophila S2 Gal4-VP16 UAS-luciferase, luminescence, 20 h | Potency, µM (doses to about 53.6 µM), usual class: inhibitors | 310,000 compounds, 3.5% hits;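 also: Gal4-VP16 expression switched on by copper sulfate through the metallothionein promoter; nearly all actives have a fitted effect of over 50% in size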
RORgamma inh – ROR gamma (mouse) transcription inhibition | P51450 | AID 2551 | 310,000 compounds, 5.4% hits | Drosophila S2 Gal4-RORgamma UAS-luciferase reporter, 20 h | Potency, µM (top dose mostly 53.6 µM), hits mostly inhibitors; also: nearly all actives have a fitted effect of over 60% in size
Target sequence (P51450 whole entry, looked up, the tested form may be a part): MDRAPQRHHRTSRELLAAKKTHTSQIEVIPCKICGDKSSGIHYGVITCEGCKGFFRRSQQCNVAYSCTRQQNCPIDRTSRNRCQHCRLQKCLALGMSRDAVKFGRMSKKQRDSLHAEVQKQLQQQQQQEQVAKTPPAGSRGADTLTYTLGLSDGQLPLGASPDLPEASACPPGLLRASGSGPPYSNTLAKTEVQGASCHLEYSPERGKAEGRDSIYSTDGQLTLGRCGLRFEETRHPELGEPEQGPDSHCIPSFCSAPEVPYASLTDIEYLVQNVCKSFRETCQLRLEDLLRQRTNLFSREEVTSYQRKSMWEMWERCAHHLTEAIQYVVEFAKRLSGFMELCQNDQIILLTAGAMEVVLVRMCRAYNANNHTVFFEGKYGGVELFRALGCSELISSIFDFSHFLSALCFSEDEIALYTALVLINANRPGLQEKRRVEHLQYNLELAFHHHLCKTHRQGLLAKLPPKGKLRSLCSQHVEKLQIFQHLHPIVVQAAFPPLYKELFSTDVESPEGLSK
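Luciferase reporter read in Schneider cells carrying Gal4-RORγ (mouse) and UAS-Photinus luciferase; cells given compound 1 h before 700 uM copper sulfate induction, then incubated 20 h at ambient temperature.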
ELG1 DNA repair – ELG1-dependent DNA repair inhibition; HEK293T ELG1-luciferase reporter, luminescence, 16 h; DNA damage induced by 5-fluorouridine; Potency, µM (titrated, usually from 46.1 µM), hits mostly inhibitors; 330,000 compounds, 2.3% hits; AID 504467; also: nearly all actives have a fitted effect of over 55% in size
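Step one: seed 2,000 cells per well. Step two: pin-transfer compound or DMSO alongside 5-fluorouridine. Step three: incubate 16 hr, 37 °C, 5% CO2. Step four: add ONE-Glo, wait 30 min, read luminescence.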
BRCA1 expr up – increases BRCA1 expression | 380,000 compounds, 1.1% hits | Potency, µM (series often up to 46.1 µM), usual class: activators | MCF7-BRCA1-FFLuc reporter, luminescence, 48 h; response scale: scaled: vehicle 0%, 10 µM genistein 100% | AID 624202; also: nearly all actives have a fitted effect of over 80% in size
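Compounds are tested at multiple concentrations on MCF7 BRCA1-luciferase reporter cells seeded at 2000 per well; after 48 h, a single luminescence end-point is taken and curves fitted to the normalized data.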
Each line names hits and unclear results; the compound was inactive in the other large screens. Unless noted, calls follow the shape of the dose curve; as a rule, active = well fitted curve in the direction sought with a large enough effect; inconclusive = small, poorly fitted or top-dose-only effect, or another doubt; inactive = no such curve, though single readings can be large; an effect the other way counts as inactive or inconclusive.

O=C1OC(O)C(C(Cl)Cl)=C1Cl (centres undefined)	Gal4-VP16 FLuc 2.8µM, RORgamma inh 2.2µM (no result: Giardia killer, p53 reactivation, ELG1 DNA repair, BRCA1 expr up)
COc1ccc(/C=C2/CCCC(C(=O)C(F)(F)F)=C2O)cc1OC	Gal4-VP16 FLuc inconclusive, RORgamma inh 18µM
O=C(NCc1cccs1)Nc1cccc(Cl)c1	BRCA1 expr up inconclusive (no result: p53 reactivation, Gal4-VP16 FLuc, RORgamma inh, ELG1 DNA repair)
CCOC(=O)c1cc2c(=O)n3ccccc3nc2n(C(C)C)c1=NC(=O)c1c(-c2c(F)cccc2Cl)noc1C	ELG1 DNA repair 5.8µM
CCOC(=O)c1sc(NC(=O)CNCc2ccccn2)c(C(=O)OCC)c1C	Gal4-VP16 FLuc inconclusive, RORgamma inh 7.9µM, ELG1 DNA repair 12µM
O=C(/C=C/c1cccs1)NC(=S)NNC(=O)Cc1cccs1	Gal4-VP16 FLuc inconclusive, RORgamma inh 11µM
O=C(N=Nc1c(O)[nH]c2ccc(Br)cc12)c1cc(-c2cccs2)nc2ccccc12	none
CN(C1=C(NC(=O)c2ccccc2)C(=O)c2ccccc2C1=O)C1CCS(=O)(=O)C1 (centres undefined)	Gal4-VP16 FLuc 7.1µM, RORgamma inh 14µM, ELG1 DNA repair 9.2µM
CCC1CCCCN1C(=O)c1ccc2nc(Cc3ccc(OC)cc3)oc2c1 (centres undefined)	Gal4-VP16 FLuc inconclusive, RORgamma inh inconclusive, ELG1 DNA repair inconclusive, BRCA1 expr up 11µM
C/C(=N\NC(=O)c1ccc(O)cc1)c1ccc2c(c1)OCCO2	p53 reactivation inconclusive, ELG1 DNA repair inconclusive (no result: Gal4-VP16 FLuc, RORgamma inh)
COc1ccc(NC(=O)C2CC(=O)N(c3ccc(C)cc3)C2)cc1S(=O)(=O)N1CCCCC1 (centres undefined)	none (no result: Giardia killer, p53 reactivation, Gal4-VP16 FLuc, RORgamma inh, ELG1 DNA repair)
CC(C)Cc1cc(C(=O)N2CCCC(CO)(Cc3ccc(F)cc3)C2)no1 (centres undefined)	none
CC(C)[C@H](NS(=O)(=O)c1ccccc1F)C(=O)NC1CCCCC1	ELG1 DNA repair 5.2µM (no result: Gal4-VP16 FLuc, RORgamma inh)
CN(C)S(=O)(=O)N1CCc2ccc(NC(=O)c3ccc(C(F)(F)F)cc3)cc2C1	Gal4-VP16 FLuc inconclusive, ELG1 DNA repair 9.2µM
CCCCNC(=O)C(=O)N/N=C/c1cccc(Br)c1	RORgamma inh inconclusive
C/C(=N\NC(=S)NCCc1ccccc1)c1cccc(Br)c1	Gal4-VP16 FLuc inconclusive, RORgamma inh 4.47µM
CN(C)c1ccc(/C=N\Nc2ccccn2)cc1	Gal4-VP16 FLuc inconclusive, RORgamma inh inconclusive, ELG1 DNA repair inconclusive, BRCA1 expr up inconclusive
O=C(Nc1cccc(S(=O)(=O)N2CCCCC2)c1)c1ccc(OCC2CCCO2)cc1 (centres undefined)	Gal4-VP16 FLuc inconclusive, RORgamma inh inconclusive, ELG1 DNA repair 13µM
Cc1ccc2nc(Cl)c(/C=N/Nc3ccc(C(=O)O)cc3)cc2c1	Giardia killer inconclusive, Gal4-VP16 FLuc 7.1µM, RORgamma inh 3.2µM, ELG1 DNA repair inconclusive
CCN1CCCc2cc(CN(CCN3CCOCC3)C(=S)Nc3cc(F)cc(F)c3)ccc21	RORgamma inh 7.1µM
NC1=NN=C(N2N=C(c3ccccc3)CC2(O)C(F)(F)F)n2ncnc2C1 (centres undefined)	Gal4-VP16 FLuc inconclusive, RORgamma inh 12.6µM
CSc1ccccc1NC(=O)COC(=O)Cc1cccs1	none
COc1cccc(C(=O)Nc2nc(-c3ccccc3)c(-c3ccccc3)o2)c1	Gal4-VP16 FLuc 3.2µM, RORgamma inh 2.5µM, ELG1 DNA repair inconclusive
COc1ccc(NC(=O)c2nnn(Cc3nc(-c4cc(Br)ccc4OC)oc3C)c2C)cc1	none (no result: Giardia killer, p53 reactivation, Gal4-VP16 FLuc, RORgamma inh, ELG1 DNA repair)
CC(C)Oc1ccc(C(=O)NNC(=O)c2ccccc2C(=O)O)cc1	p53 reactivation inconclusive
COc1ccc(-n2cc(-c3ccccc3)c3c(NCCOCCO)ncnc32)cc1	ELG1 DNA repair inconclusive
Nc1c(-c2ccccc2)cnc2c(-c3ccccc3)cnn12	Giardia killer inconclusive, p53 reactivation inconclusive, Gal4-VP16 FLuc 7.08µM, RORgamma inh 6.31µM, ELG1 DNA repair inconclusive
CCc1cc2cccc(C)c2nc1SCC(=O)N1CCN(C(=O)c2ccco2)CC1	ELG1 DNA repair inconclusive
CCOc1ccc(NC2C=CS(=O)(=O)C2)cc1 (centres undefined)	ELG1 DNA repair inconclusive
COc1ccccc1-c1nc(COc2ccc(Cl)cc2Cl)no1	ELG1 DNA repair inconclusive, BRCA1 expr up 4.5µM
O=C1C2=CC[C@H]3C(=O)N(C4CCCCC4)C(=O)[C@@H]3[C@@H]2[C@H](O)[C@@H]2O[C@H]12	Gal4-VP16 FLuc inconclusive, RORgamma inh 2µM (no result: Giardia killer, p53 reactivation, ELG1 DNA repair, BRCA1 expr up)
CC(C)CC(=O)Nc1ccc(-c2cn3ccsc3n2)cc1	p53 reactivation inconclusive, Gal4-VP16 FLuc inconclusive, RORgamma inh inconclusive, ELG1 DNA repair inconclusive, BRCA1 expr up inconclusive
COc1ccc(NS(=O)(=O)c2cc3c(cc2C)N(C)CCO3)c(OC)c1	none
CC(C)c1cc(Nc2cccc(O)c2)cc(C(C)C)c1O	none (no result: Giardia killer, BRCA1 expr up)
COc1ccc(NC(=S)NC(C)Cc2cccs2)cc1 (centres undefined)	Gal4-VP16 FLuc 2.8µM, RORgamma inh 14µM
C=CCN(C(=O)C1CSC2(C)CCC(=O)N12)c1nc(-c2ccccc2)cs1 (centres undefined)	ELG1 DNA repair inconclusive (no result: Gal4-VP16 FLuc, RORgamma inh)
O=C(Nc1ccc2c(c1)OCCO2)c1cnc2n(c1=O)CCS2	p53 reactivation inconclusive, ELG1 DNA repair inconclusive, BRCA1 expr up 7.1µM
CCN(CC)c1ccc(S(=O)(=O)Nc2cc(Cl)ccc2Cl)cc1NC(=S)NC(=O)C1CCCC1	Gal4-VP16 FLuc 22.4µM, RORgamma inh 5.01µM
Cn1c(N=NC(=O)c2ccccc2)c(O)c2ccccc21	p53 reactivation inconclusive, Gal4-VP16 FLuc inconclusive, RORgamma inh 8.9µM, ELG1 DNA repair inconclusive
Cc1ccc(/C=C\c2nccc3c2[nH]c2ccccc23)cc1	Giardia killer inconclusive, Gal4-VP16 FLuc 3.16µM, RORgamma inh 0.631µM, ELG1 DNA repair inconclusive
C[C@@H]1CN([C@@H](C)CO)C(=O)c2cc(NS(=O)(=O)c3cccs3)ccc2O[C@H]1CN(C)Cc1ccc(C(F)(F)F)cc1	ELG1 DNA repair 16µM (no result: Gal4-VP16 FLuc, RORgamma inh)
O=C(Nc1ccncc1)c1cc(-c2ccccn2)nc2ccccc12	none
Cc1ccc(-c2nc(=S)c3c(n2Cc2ccco2)CC(C)(C)OC3)cc1	Gal4-VP16 FLuc 16µM, RORgamma inh 2.8µM
CC(C)N(C(=O)c1ccc2nc(-c3ccccc3)c(-c3ccccc3)nc2c1)C(C)C	Gal4-VP16 FLuc inconclusive
CCc1nc2ccc(C(=O)NCCCn3ccnc3)cn2c1N(C)C(=O)C1CCCCC1	none (no result: Giardia killer, p53 reactivation, Gal4-VP16 FLuc, RORgamma inh, ELG1 DNA repair)
